Results reported in the supplement of paper PMC8728848.
About 410 targets per protein were measured; listed, in parts, are those with the strongest signals and a random draw of the rest.

Columns and labels:
Assay in all cases: glycan array binding signal (z-score within array); higher = stronger binding
Conditions in all cases: glycan notation: IUPAC condensed, linker removed
Fuc(a1-2)Gal = molecular target: Fuc(a1-2)Gal
Procedure, shortened: (§1)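 Columns mapping to the same glycan were averaged after glycan names were converted to IUPAC-condensed notation. The data come from 3228 arrays in the Consortium for Functional Glycomics database, limited to those with an available protein sequence. Binding is reported as a within-array Z-score averaged across arrays of one protein sequence and across linkers.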

[1] = molecular target: Fuc(a1-2)Gal(b1-4)GlcNAc(b1-2)Man(a1-3)[Fuc(a1-2)Gal(b1-4)GlcNAc(b1-2)Man(a1-6)]Man(b1-4)GlcNAc(b1-4)GlcNAc
Procedure, shortened: as §1

[2] = molecular target: Fuc(a1-2)Gal6S(b1-3)GlcNAc
Procedure, shortened: as §1

[3] = molecular target: Fuc(a1-2)[Gal(a1-3)]Gal(b1-3)GalNAc
Procedure, shortened: as §1

[4] = molecular target: Fuc(a1-2)[Gal(a1-3)]Gal(b1-3)GalNAc(b1-3)Gal(a1-4)Gal(b1-4)Glc
Procedure, shortened: as §1

[5] = molecular target: Fuc(a1-2)[GalNAc(a1-3)]Gal(b1-3)GalNAc(b1-3)Gal(a1-4)Gal(b1-4)Glc
Procedure, shortened: as §1

[6] = molecular target: Fuc(a1-2)[GalNAc(a1-3)]Gal(b1-4)GlcNAc(b1-3)Gal(b1-4)GlcNAc(b1-3)Gal(b1-4)GlcNAc
Procedure, shortened: as §1

[7] = molecular target: Fuc(a1-3)[Gal(b1-4)]GlcNAc(b1-2)Man(a1-3)[Fuc(a1-3)[Gal(b1-4)]GlcNAc(b1-2)Man(a1-6)]Man(b1-4)GlcNAc(b1-4)[Fuc(a1-6)]GlcNAc
Procedure, shortened: as §1

[8] = molecular target: Fuc(a1-3)[Gal(b1-4)]GlcNAc(b1-3)GalNAc
Procedure, shortened: as §1

[9] = molecular target: Gal(a1-3)Gal(b1-3)GlcNAc(b1-3)GalNAc
Procedure, shortened: as §1

[10] = molecular target: Gal(a1-3)Gal(b1-3)[Fuc(a1-4)]GlcNAc(b1-2)Man(a1-3)[Gal(a1-3)Gal(b1-3)[Fuc(a1-4)]GlcNAc(b1-2)Man(a1-6)]Man(b1-4)GlcNAc(b1-4)GlcNAc
Procedure, shortened: as §1

[11] = molecular target: Gal(a1-3)Gal(b1-4)GlcNAc(b1-6)GalNAc
Procedure, shortened: as §1

[12] = molecular target: Gal(b1-3)GlcNAc(b1-3)Gal(b1-3)GlcNAc
Procedure, shortened: as §1

[13] = molecular target: Gal(b1-3)GlcNAc(b1-3)Gal(b1-4)GlcNAc
Procedure, shortened: as §1

[14] = molecular target: Gal(b1-3)GlcNAc(b1-3)Gal(b1-4)GlcNAc(b1-2)[Gal(b1-3)GlcNAc(b1-3)Gal(b1-4)GlcNAc(b1-6)]Man(a1-6)[Gal(b1-3)GlcNAc(b1-3)Gal(b1-4)GlcNAc(b1-2)Man(a1-3)]Man(b1-4)GlcNAc(b1-4)[Fuc(a1-6)]GlcNAc
Procedure, shortened: as §1

[15] = molecular target: Gal(b1-3)GlcNAc(b1-3)Gal(b1-4)GlcNAc(b1-3)Gal(b1-4)GlcNAc(b1-2)[Gal(b1-3)GlcNAc(b1-3)Gal(b1-4)GlcNAc(b1-3)Gal(b1-4)GlcNAc(b1-6)]Man(a1-6)[Gal(b1-3)GlcNAc(b1-3)Gal(b1-4)GlcNAc(b1-3)Gal(b1-4)GlcNAc(b1-2)Man(a1-3)]Man(b1-4)GlcNAc(b1-4)[Fuc(a1-6)]GlcNAc
Procedure, shortened: as §1

[16] = molecular target: Gal(b1-3)GlcNAc(b1-3)Gal(b1-4)GlcNAc(b1-6)[Gal(b1-3)GlcNAc(b1-3)]Gal(b1-4)Glc
Procedure, shortened: as §1

[17] = molecular target: Gal(b1-3)[Neu5Ac(b2-6)]GalNAc
Procedure, shortened: as §1

[18] = molecular target: Gal(b1-4)GlcNAc(b1-2)Man(a1-3)Man(b1-4)GlcNAc(b1-4)GlcNAc
Procedure, shortened: as §1

[19] = molecular target: Gal(b1-4)GlcNAc(b1-2)[Gal(b1-4)GlcNAc(b1-4)]Man(a1-3)[GlcNAc(b1-4)][Gal(b1-4)GlcNAc(b1-2)[Gal(b1-4)GlcNAc(b1-6)]Man(a1-6)]Man(b1-4)GlcNAc(b1-4)GlcNAc
Procedure, shortened: as §1

[20] = molecular target: Gal(b1-4)GlcNAc(b1-3)Gal(b1-4)GlcNAc(b1-2)Man(a1-3)[Gal(b1-4)GlcNAc(b1-3)Gal(b1-4)GlcNAc(b1-2)Man(a1-6)]Man(b1-4)GlcNAc(b1-4)[Fuc(a1-6)]GlcNAc
Procedure, shortened: as §1

[21] = molecular target: Gal(b1-4)GlcNAc(b1-3)Gal(b1-4)GlcNAc(b1-2)[Gal(b1-4)GlcNAc(b1-3)Gal(b1-4)GlcNAc(b1-6)]Man(a1-6)[Gal(b1-4)GlcNAc(b1-3)Gal(b1-4)GlcNAc(b1-2)Man(a1-3)]Man(b1-4)GlcNAc(b1-4)GlcNAc
Procedure, shortened: as §1

[22] = molecular target: Gal(b1-4)GlcNAc(b1-3)Gal(b1-4)GlcNAc(b1-2)[Gal(b1-4)GlcNAc(b1-3)Gal(b1-4)GlcNAc(b1-6)]Man(a1-6)[Gal(b1-4)GlcNAc(b1-3)Gal(b1-4)GlcNAc(b1-2)Man(a1-3)]Man(b1-4)GlcNAc(b1-4)[Fuc(a1-6)]GlcNAc
Procedure, shortened: as §1

[23] = molecular target: Gal(b1-4)GlcNAc(b1-6)Gal(b1-4)GlcNAc
Procedure, shortened: as §1

[24] = molecular target: Gal(b1-4)GlcNAc(b1-6)[Gal(b1-4)GlcNAc(b1-3)]GalNAc
Procedure, shortened: as §1

[25] = molecular target: Gal3S(b1-4)[Fuc(a1-3)]Glc6S
Procedure, shortened: as §1

[26] = molecular target: Gal3S(b1-4)[Fuc(a1-3)]GlcNAc6S
Procedure, shortened: as §1

B1: LlpA (Burkholderia cenocepacia) (protein)
chain: MGSSHHHHHHSSGLVPRGSHKILGSNETLSAGNVVYSDNGQYHLAMQTDGNLVVYGPTGAVWQSQTSGSGGNRAVMQGDGNLVIYRADNTAAWSSKTAHPGAFLAVQDDGNVVIYWPRPAWASNTSDPATQQSAESKYLASGSTMSAGQTVTVAQYMLVFQADGNLVLYKNGGNPIWSTGTQGKGATYAVMQSDGNFVIYAGSTALWSTKTNGANGAQLVLQSDGNLVIYAPTAAWSTKFGLVTAPTSTSTSNNGPGSGICVGVCPPHPLNGNPFSPVGVGTTGLGFPTPGYPGAAF
glycan array binding signal (z-score) (Fuc(a1-2)Gal): 1.82 | glycan array binding signal (z-score) [1]: -0.314 | glycan array binding signal (z-score) [2]: 0.167 | glycan array binding signal (z-score) [3]: 0.017 | glycan array binding signal (z-score) [4]: -0.361 | glycan array binding signal (z-score) [5]: -0.271 | glycan array binding signal (z-score) [6]: 1.26 | glycan array binding signal (z-score) [7]: 2.08 | glycan array binding signal (z-score) [8]: 0.159 | glycan array binding signal (z-score) [9]: -1.16 | glycan array binding signal (z-score) [10]: 1.1 | glycan array binding signal (z-score) [11]: 0.692 | glycan array binding signal (z-score) [12]: -0.418 | glycan array binding signal (z-score) [13]: -0.526 | glycan array binding signal (z-score) [14]: 1.84 | glycan array binding signal (z-score) [15]: 0.703 | glycan array binding signal (z-score) [16]: 1.7 | glycan array binding signal (z-score) [17]: -0.687 | glycan array binding signal (z-score) [18]: 1.84 | glycan array binding signal (z-score) [19]: 0.349 | glycan array binding signal (z-score) [20]: 2.46 | glycan array binding signal (z-score) [21]: 0.339 | glycan array binding signal (z-score) [22]: 1.91 | glycan array binding signal (z-score) [23]: -0.14 | glycan array binding signal (z-score) [24]: 1.6 | glycan array binding signal (z-score) [25]: 1.83 | glycan array binding signal (z-score) [26]: 0.427
